Bioassay records deposited in PubChem by National Center for Advancing Translational Sciences (NCATS).
Sampled rows, rich in hits. Any-hit rate of the full collection: about 7.3%.
VACV mCherry inh: qHTS for Stage-Specific Inhibitors of Vaccinia Orthopoxvirus: mCherry Reporter Primary qHTS; Vaccinia virus mCherry reporter infection, fluorescence; Potency, µM (doses to about 36.5 µM), most hits filed as inhibitors; hit rate 0.63% among 310,000; calls by dose curve; tested in A549 cells; further: nearly all actives have a fitted effect of over 35% in size
HCMV inh: qHTS Assay for inhibitors of the human cytomegalovirus (HCMV) | HFF cells, HCMV-luciferase reporter, 72 h; stronger effect = lower value | activity change, negative = inhibition, % at 57.5 µM | hit rate 4.5% among 410,000 | AID 1259415, 2018; in the data active means activity change below about -60%; inconclusive means no clear call, values can overlap the other calls; inactive means above about -39%
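Inhibition of viral replication was scored as loss of reporter luminescence in HFFs infected with HCMV-luciferase (MOI 1 PFU/cell) for 72 h; compounds tested at 2 doses, normalized to buffer and Salinomycin controls.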
HCV inhibitor: qHTS Assay for Inhibitors of Hepatitis C Virus (HCV); Huh7.5.1 HCVcc-Cre infection, luciferase reporter, 44 h; Potency, µM (top dose mostly 41.8 µM), hits mostly inhibitors; AID 651820, 2012; hit rate 3.4% among 340,000
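Cells seeded at 1,000/well and cultured 4 h, then compounds added followed by HCVcc-Cre virus (~0.5 moi). After 44 h further culture, luciferase substrate was added, plates held 15 min at room temperature, and luminescence read for 15 sec.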
VACV Venus inh: qHTS for Stage-Specific Inhibitors of Vaccinia Orthopoxvirus: Venus Reporter Primary qHTS. Vaccinia virus Venus reporter expression, fluorescence. hit rate 0.46% among 330,000. Potency, µM (doses to about 36.5 µM), most hits filed as inhibitors. AID 720580, 2013; calls by dose curve; tested in A549 cells; further: nearly all actives have a fitted effect of over 30% in size
FMDV inh: High Throughput Screening for Foot and Mouth Disease Virus Antivirals; hit rate 1.2% among 410,000; FMDV antiviral cell-based qHTS; Potency, µM (top dose mostly 57.9 µM), most hits filed as inhibitors; calls by dose curve; tested in HEK293T cells; further: read-out not given here; nearly all actives have a fitted effect of over 45% in size
HCV inh confirm: qHTS Assay for Inhibitors of Hepatitis C Virus (HCV): Confirmation Assay for Cherry-picked Compounds. Potency, µM (series often up to 41.8 µM), actives largely listed as inhibitors. shares compounds with HCV inhibitor. HCVcc-Cre infectious virus cell assay, luciferase, inhibition. hit rate 78% among 640; further: nearly all actives have a fitted effect of over 80% in size
HCV cytotox: qHTS Assay for Inhibitors of Hepatitis C Virus (HCV): Cytotoxicity Counterscreen for Cherry-picked Compounds; shares compounds with HCV inhibitor; Potency, µM (titrated, usually from 41.8 µM), usual class: inhibitors; HCV host cell line cytotoxicity counterscreen; hit rate 22% among 640;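 further: 44 h compound exposure; nearly all actives have a fitted effect of over 55% in size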
Hits are given with their value; ! = not active in a repeat. Unless noted, the call rests on the fitted dose curve; in most records, active means well fitted curve in the direction sought with a large enough effect; inconclusive means small, poorly fitted or top-dose-only effect, or another doubt; inactive means no such curve, though single readings can be large; an effect the other way counts as inactive or inconclusive.

How did COc1ccc2c(c1)CCc1c-2nc2ccccc2c1N1CCOCC1 do in these assays?
VACV mCherry inh: inactive; HCMV inh: inactive; HCV inhibitor: 4.5µM; VACV Venus inh: inactive; FMDV inh: inactive; HCV inh confirm: inactive; HCV cytotox: inactive

How did O=C(Nc1cccc(F)c1)C1CCN(S(=O)(=O)c2cccc3nonc23)CC1 do in these assays?
VACV mCherry inh: inactive; HCMV inh: inactive; HCV inhibitor: inactive; VACV Venus inh: inactive; FMDV inh: inconclusive

Results for O=C(NCCc1ccc(Cl)cc1)c1cnccn1 ?
VACV mCherry inh: inactive; HCMV inh: inactive; HCV inhibitor: inactive; VACV Venus inh: inactive; FMDV inh: inactive

What do the screens show for `CCOC(=O)N1CCN(C(C(=O)NC2CCCC2)C(C)C)CC1` (stereo unspecified)?
VACV mCherry inh: inactive; HCMV inh: inactive; VACV Venus inh: inactive; FMDV inh: inactive

How did Cn1cccc1C(=O)N1CCC2(CCCN(c3ccccc3)C2)CC1 do in these assays?
FMDV inh: inactive

How did CSc1ccc(CN2CCN(Cc3ccc([N+](=O)[O-])cc3)CC2)cc1 do in these assays?
VACV mCherry inh: inactive; HCMV inh: inactive; HCV inhibitor: inconclusive; VACV Venus inh: inactive; FMDV inh: inconclusive; HCV inh confirm: 4µM; HCV cytotox: 7µM

What do the screens show for `COCCn1c(=O)[nH]c2cc(C(=O)N3CCN(c4ccc(Cl)cc4)CC3)ccc2c1=O`?
VACV mCherry inh: inconclusive; HCMV inh: inactive; HCV inhibitor: 8.9µM; VACV Venus inh: inactive; FMDV inh: 16µM!; HCV inh confirm: 7µM; HCV cytotox: inconclusive

How did COCCNC(=O)C(C)(C)n1cc(NC(=O)COCc2ccccc2)cn1 do in these assays?
HCMV inh: inactive

How did CCOC(=O)C1(CCc2ccccc2)CCN(Cc2csc(C(C)=O)c2)CC1 do in these assays?
VACV mCherry inh: inactive; HCMV inh: inconclusive; HCV inhibitor: 6.3µM; VACV Venus inh: inconclusive; FMDV inh: 13µM; HCV inh confirm: 14µM; HCV cytotox: inconclusive

What do the screens show for `COc1cc2c(cc1NC(=O)COC(=O)[C@@H](NS(=O)(=O)c1cccc(Cl)c1)C(C)C)oc1ccccc12`?
VACV mCherry inh: inactive; HCMV inh: inactive; HCV inhibitor: inconclusive; VACV Venus inh: inconclusive; FMDV inh: inactive; HCV inh confirm: 13µM; HCV cytotox: inactive

How did O=C(NCc1ccccc1)C1CCN(S(=O)(=O)c2cc([N+](=O)[O-])ccc2Cl)CC1 do in these assays?
VACV mCherry inh: inactive; HCMV inh: inactive; HCV inhibitor: inactive; VACV Venus inh: inactive; FMDV inh: inactive

Results for COc1cccc(N(C(=O)CCl)C(C(=O)NCCc2ccccc2)c2cccs2)c1 (stereo unspecified) ?
VACV mCherry inh: inconclusive; HCMV inh: -100; HCV inhibitor: 0.71µM; VACV Venus inh: inconclusive; FMDV inh: 16µM; HCV inh confirm: 0.89µM; HCV cytotox: 0.5µM

Results for COc1ccc(-c2sc3ccc(N4CCOCC4)cc3c2C#CCO)cc1 ?
VACV mCherry inh: inactive; HCMV inh: -87; HCV inhibitor: 3.2µM; VACV Venus inh: inconclusive; FMDV inh: 16µM; HCV inh confirm: 4.4µM; HCV cytotox: 5µM

Results for CCCN(C(=O)Cn1ncc2c1-c1ccccc1OC2)c1cccc(C)c1 ?
VACV mCherry inh: inactive; HCMV inh: inactive; VACV Venus inh: inactive; FMDV inh: inactive

How did COC(=O)C1=C(c2ccc3ccccc3c2)C[C@@H]2CC[C@H]1N2C(=O)N1CCCCC1 do in these assays?
VACV mCherry inh: inactive; HCMV inh: inactive; HCV inhibitor: 7.9µM; VACV Venus inh: inconclusive; FMDV inh: inconclusive; HCV inh confirm: 11µM; HCV cytotox: 11µM
